The term AC50 denotes the concentration giving half of the maximal activity seen.

The source made the active and inactive calls. How the source made its calls: active means hit-call score of the fitted dose curve at least 0.9, where 1 is the maximum; inactive means score below 0.9.

A short description of the test: ATG_Oct_MLP_CIS: Attagene CIS-FACTORIAL HepG2 Assay for human Octamer-Binding Transcription Factor (Oct) (AID 2282993). The following applies: HepG2 Attagene cis-factorial Oct reporter, mRNA; actives raise or lower the signal. Here is the method: ATG_CIS is a cell-based, multiplexed-readout assay that uses HepG2, a human liver cell line, with measurements taken at 24 hours after chemical dosing in a 24-well plate.ATG_Oct_MLP_CIS is one of 52 assay component(s) measured or calculated from the ATG_CIS assay. It is designed to make measurements of mRNA induction, a form of inducible reporter, as detected with fluorescence intensity signals by Reverse transcription polymerase chain reaction (RT-PCR) and Capillary electrophoresis technology.Data from the assay component ATG_Oct_MLP_CIS was analyzed into 1 assay endpoint. This assay endpoint, ATG_Oct_MLP_CIS, was analyzed with bidirectional fitting relative to DMSO as the negative control and baseline of activity. Using a type of inducible reporter, measures of mRNA for gain or loss-of-signal activity can be used to understand the reporter gene at the transcription factor-level as they relate to the gene POU2F1. Furthermore, this assay endpoint can be referred to as a primary readout, because this assay has produced multiple assay endpoints where this one serves a reporter gene function. To generalize the intended target to other relatable targets, this assay endpoint is annotated to the dna binding intended target family, where the subfamily is POU domain protein.
Human liver HepG2 cells are transiently transfected with multiple reporter transcription units (MRTUs) in 6-well plates using FuGene 6 reagent (Roche; 3 ml FuGene/1 mg DNA). The MRTU constructs are regulated by a cis-regulating element (promoter). […] A major difference between the CIS and TRANS system is that in CIS activities of endogenous TFs are measured, whereas the TRANS assay evaluates changes in activities of exogenous, chimeric NR-Gal4 proteins. […] At the end of 24 hour incubation, total RNA was isolated using TriZol reagent (Invitrogen). The isolated RNA is then reverse-transcribed using oligo(dT) primer and Mo-MLV reverse transcriptase (Invitrogen) with DNAse I (Ambion) treatment for 30 min. The one-tenth of the produced cDNA was amplified by PCR using Taq DNA polymerase (Invitrogen) and two reporter sequence-specific primers. The PCR products were fluorescently labeled by primer extension with 6-arboxyfluorescein (6-FAM) 5'-labeled reporter sequence-specific primer (2 min at 95 C, 20 s at 68 C and 10 min at 72 C) and these products were digested with 5U of HpaI (New England Biolabs) for 2h at 37 C. The fragments were purified using Qiaquick PCR columns (Qiagen), analyzed on an ABI 3130xL genetic analyzer (Applied Biosystems) with peak positions identified by using a set of X-rhodamine (ROX)-labeled MapMarker1000 molecular weight standards (BioVentures). The raw capillary electrophoresis data was processed using Attagraph software (Attagene).
As for `CC(C)c1ccccc1O`, the outcome was inactive. As to `CCCCC1CCC(O)CC1` (stereo not given), the molecule was called inactive. For `CC(CN=Cc1ccccc1O)N=Cc1ccccc1O` (stereo not given), the call was inactive.

On to `COC(=O)c1cccnc1`, for which the call was inactive.

On to `N#Cc1cscn1`, for which the result was inactive. Regarding `CCCCCCCCCCCCCCCC(=O)OC/C=C(C)/C=C/C=C(C)/C=C/C1=C(C)CCCC1(C)C`, the molecule was called inactive. For the molecule `Nc1ccn([C@H]2CS[C@@H](CO)O2)c(=O)n1`, the call was inactive. On to `CCNCCO`, for which the outcome was inactive. The same measure, in the same setting: with `CS(=O)(=O)c1ccc(C2=C(c3ccccc3)C(=O)OC2)cc1` the entry was “inactive”; with `COc1ccccc1N=Nc1c(S(=O)(=O)O)cc2cc(S(=O)(=O)O)cc(NC(C)=O)c2c1O`, “inactive”; with `c1ccc(CCc2ccccc2)cc1`, “inactive”. Regarding `C=CCN(CC=C)CC=C`, the outcome was inactive. For `CCCCCCOCCOCCO`, the outcome was inactive. With `C=C(CC(=O)O)C(=O)O`, the outcome was inactive.

`COC(=O)c1ccc([N+](=O)[O-])cc1`: the molecule was called inactive. Still for that read-out and setting: the same measure for `C=CC(=O)OCCCC`: “inactive”. Still for that read-out and setting: with `COC(C)(C)CCO` the entry was “inactive”; with `CCc1ccc(O)c(OC)c1`, “inactive”; with `CC(=O)C(C)O` (stereo not given), “inactive”. As for `CCCOCCO`, the molecule was called inactive. For `CC(=O)C1(C)CC2=C(CCCC2(C)C)CC1C` (stereo not given), the half-maximal activity concentration (AC50) was 61.1 µM (active). As for `CCOc1ccccc1O`, the molecule was classed as inactive. As for `COc1ccc(N=Nc2cc(C)c(N=Nc3ccc(S(=O)(=O)O)cc3)cc2OC)cc1`, the result was inactive. For the molecule `CCC1(C)NC(=O)NC1=O` (stereo not given), the result was inactive.

For the molecule `OC[C@H]1O[C@@H]2O[C@H]3[C@H](O)[C@@H](O)[C@@H](O[C@H]4[C@H](O)[C@@H](O)[C@@H](O[C@H]5[C@H](O)[C@@H](O)[C@@H](O[C@H]6[C@H](O)[C@@H](O)[C@@H](O[C@H]7[C@H](O)[C@@H](O)[C@@H](O[C@H]8[C@H](O)[C@@H](O)[C@@H](O[C@H]9[C@H](O)[C@@H](O)[C@@H](O[C@H]1[C@H](O)[C@H]2O)O[C@@H]9CO)O[C@@H]8CO)O[C@@H]7CO)O[C@@H]6CO)O[C@@H]5CO)O[C@@H]4CO)O[C@@H]3CO`, the molecule was called inactive. Consider `C=C1C[C@]23C[C@@]1(O)CC[C@H]2[C@@]12C=C[C@H](O)[C@@](C)(C(=O)O1)[C@H]2[C@@H]3C(=O)O`, for which the call was inactive. Consider `CC(C)=CCCC(C)CCOC=O` (stereo not given), for which the molecule was called inactive. Take `O=C(O)COCC(=O)O`: the result was inactive. `CCCCCCOC(=O)CCC`: the molecule was called inactive.

For `CCCCCCC(C)Nc1ccc(Nc2ccccc2)cc1` (stereo not given), the molecule was classed as inactive. With `COc1ccc(CCN2CCC(Nc3nc4ccccc4n3Cc3ccc(F)cc3)CC2)cc1`, the result was inactive. As for `CCc1cc(Cc2cc(CC)cc(C(C)(C)C)c2O)c(O)c(C(C)(C)C)c1`, the AC50 is 16.3 µM (active). Take `CCCC(=O)OCCc1ccccc1`: the molecule was called inactive. Same read-out and setting: with `CCCCOC(=O)CCCCCCCC(=O)OCCCC` the entry was “inactive”; with `CCCCCCCCCCCC(=O)OCC(O)CO` (stereo not given), “inactive”; with `N#Cc1ccc(CC(=O)c2cccc(C(F)(F)F)c2)cc1`, “inactive”.

Turning to `CC(Oc1cc(Cl)ccc1Cl)C(=O)O` (stereo not given), the molecule was called inactive. For `O=C(Nc1ccc2c(c1)Cc1ccccc1-2)C(F)(F)F`, the AC50 was 24.5 µM (active).

Turning to `CCOC(=O)COC(=O)c1cc(Oc2ccc(C(F)(F)F)cc2Cl)ccc1[N+](=O)[O-]`, the result was inactive. `C=C(C)[C@@H]1CC=C(C)C(=O)C1`: the outcome was inactive.

The values are drawn from PubChem BioAssay (EPA / NIEHS).
